Data on 38 molecules can be found in the supplement of paper PMC5919970.

Counter-ions that a name gives are not always drawn. Over roughly 2,000 compounds, “fractional viability relative to vehicle” has its median near 0.92; the lowest 2% begin near 0.11. Many of the other results were omitted from the sample, so the lowest values are more common in it than they were.

The subject of the assay is TYKNU. The assay is described as follows: fractional viability relative to vehicle; TYKNU is a high-grade serous ovarian cancer line; higher = less growth inhibition. Particulars: 72 h, genotype: OPA1 knockout (sgOPA1 #2). The gist of the method:
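TYKNU control cells or lentiCRISPRv2 knockout derivatives were seeded at 500 cells per well into drug-stamped 384-well plates holding a ~2100-compound library at 2 or 10 μM, in duplicate. Cells were grown at 37 °C in 5% CO2 in RPMI 1640 with 10% FBS, and drug treatment lasted 72 h. Viability was read by Cell Titer Glo luminescence. Duplicate treatment wells were averaged and normalised to duplicate control wells from the same plate position.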

`O=C(O)c1ccccc1C(=O)Nc1ccc(-c2ccccc2)cc1` [Kartogenin]: the fractional viability runs as follows: (2uM) 0.838; (10uM) 0.747.

For the molecule `CN[C@@H](C)C(=O)N[C@H](C(=O)N1CCC[C@H]1c1nc(C(=O)c2ccc(F)cc2)cs1)C1CCCCC1`, the fractional viability runs as follows: (2uM) 0.719; (10uM) 0.643.

Take `CN(C)C(=S)NN=C(c1ccccn1)c1ccccn1`: the fractional viability was found to be 0.572 (2uM) and 0.755 (10uM).

Consider `COc1cc2ncnc(Nc3ccc(O)c(Br)c3)c2cc1OC`, for which the fractional viability reads like this: (2uM) 1.37; (10uM) 1.19.

Take `O=C(O)CSc1cc(NS(=O)(=O)c2ccc(Br)cc2)c2ccccc2c1O`: the fractional viability by setting is: (2uM) 0.835; (10uM) 0.365.

As for `CN(C)c1ccc(C(=C2C=CC(=[N+](C)C)C=C2)c2ccc(N(C)C)cc2)cc1` [Crystal Violet], the fractional viability (2uM) was determined as 0.323 and the fractional viability (10uM) came to 0.0953.

For the molecule `CC(CNC(=O)c1cccnc1)NC(=O)c1cccnc1` (stereo unspecified) [Nicaraven], the fractional viability is 0.886 (2uM) and 0.93 (10uM).

For the molecule `NC(=O)N/N=C/c1ccc([N+](=O)[O-])o1` [Nitrofural], the fractional viability by setting is: (2uM) 1.55; (10uM) 1.47.

`COc1ccc(C2=N[C@@H](c3ccc(Cl)cc3)[C@@H](c3ccc(Cl)cc3)N2C(=O)N2CCNC(=O)C2)c(OC(C)C)c1` [Nutlin-3]: the fractional viability amounted to 0.858 (2uM) and 0.623 (10uM).

`COc1cc(/C=C/C(=O)N2CCC=CC2=O)cc(OC)c1OC` [Piperlongumine] returned a fractional viability (2uM) of 0.31 and a fractional viability (10uM) of 0.085.

Consider `COc1ccc(CCC(=O)Nc2nc3ccc(Cl)cc3s2)cc1OC`, for which the fractional viability reads like this: (2uM) 0.989; (10uM) 1.04.

In the case of `C=CC(=O)N1C/C(=C\c2ccc([N+](=O)[O-])cc2)C(=O)/C(=C/c2ccc([N+](=O)[O-])cc2)C1`, the fractional viability reads like this: (2uM) 0.0989; (10uM) 0.111.

Turning to `CCCCc1oc2ccc(NS(C)(=O)=O)cc2c1C(=O)c1ccc(OCCCN(CCCC)CCCC)cc1` [Dronedarone HCl], the fractional viability was 0.835 (2uM) and 0.106 (10uM).

Molecule `Cc1cc(C)nc(SCC(=O)Nc2ncc(Cc3cccc4ccccc34)s2)n1` displayed a fractional viability (2uM) of 0.904 and a fractional viability (10uM) of 0.931.

`CC(C)C[C@H](NC(=O)CNC(=O)c1cc(Cl)ccc1Cl)B1OC(=O)C(CC(=O)O)(CC(=O)O)O1`: the fractional viability is, setting by setting: (2uM) 0.335; (10uM) 0.299.

`CCOC(=O)c1[nH]c2cc(Cl)ccc2c1C(C(=O)NC(C)(C)C)N(C=O)Cc1ccc(Cl)cc1` (stereo unspecified): the fractional viability was determined as 0.864 (2uM) and 0.464 (10uM).

`COc1cccc(-n2c(=O)[nH]c3cc(Cl)n(-c4ccc(-c5cccc(OC)c5O)cc4)c3c2=O)c1` yielded a fractional viability (2uM) of 0.827 and a fractional viability (10uM) of 0.807.

Regarding `CC[C@@H]([C@H](C)O)n1ncn(-c2ccc(N3CCN(c4ccc(OC[C@@H]5CO[C@@](Cn6cncn6)(c6ccc(F)cc6F)C5)cc4)CC3)cc2)c1=O` [Posaconazole], the fractional viability (2uM) is 1.18 and the fractional viability (10uM) was determined as 0.872.

`c1cc(-c2cnn3cc(-c4ccc(N5CCNCC5)cc4)cnc23)c2cccnc2c1`: the fractional viability stood at 0.104 (2uM) and 0.0761 (10uM).

Turning to `Cc1ccc(-n2sc(=O)n(Cc3ccc(F)cc3)c2=O)cc1`, the fractional viability runs as follows: (2uM) 0.801; (10uM) 0.457.

With `Nc1nc(=S)c2ncn([C@H]3C[C@H](O)[C@@H](CO)O3)c2[nH]1`, the fractional viability by setting is: (2uM) 1.03; (10uM) 0.763.

With `O=C(O)CCCCC(CCSCc1ccccc1)SCc1ccccc1` (stereo unspecified), the fractional viability by setting is: (2uM) 1.23; (10uM) 0.919.

In the case of `O=C(/C=C/c1ccc2ccccc2n1)c1ccncc1`, the fractional viability runs as follows: (2uM) 0.472; (10uM) 0.11.

For the molecule `Cn1sc(=O)n(Cc2ccccc2)c1=O`, the fractional viability is 0.609 (2uM) and 0.104 (10uM).

Take `Cc1cccc(-c2[nH]c(C(C)(C)C)nc2-c2ccc3nccnc3c2)n1`: the fractional viability (2uM) came out at 1.28 and the fractional viability (10uM) worked out at 1.26.

Take `CCOc1nc2cccc(C(=O)O)c2n1Cc1ccc(-c2ccccc2-c2noc(=O)[nH]2)cc1` [Azilsartan]: the fractional viability (2uM) came out at 0.997 and the fractional viability (10uM) turned out to be 1.12.

As to `Cc1coc2c1C(=O)C(=O)c1c-2ccc2c1CCCC2(C)C` [Tanshinone IIA], the fractional viability amounted to 0.599 (2uM) and 0.327 (10uM).

For the molecule `Cc1cc(C(O)=C2C(=O)C(=O)N(CCCN3CCOCC3)C2c2ccncc2)ccc1OCc1ccccc1` (stereo unspecified), the fractional viability (2uM) was determined as 0.973 and the fractional viability (10uM) worked out at 0.814.

In turn, `COc1ccc(C2=N[C@@H](c3ccc(Cl)cc3)[C@@H](c3ccc(Cl)cc3)N2C(=O)N2CCNC(=O)C2)c(OC(C)C)c1` [Nutlin-3a] had a fractional viability (2uM) of 0.481 and a fractional viability (10uM) of 0.367.

With `O=C1[C@H](Cc2ccc(O)cc2)N2C(=O)CCN(C(=O)NCc3ccccc3)[C@H]2CN1Cc1cccc2ccccc12`, the fractional viability reads like this: (2uM) 0.962; (10uM) 0.449.

Turning to `O=C(O)CCCN1CCC(O[C@@H](c2ccc(Cl)cc2)c2ccccn2)CC1` [Bepotastine Besilate], the fractional viability reads like this: (2uM) 1.14; (10uM) 0.923.

The molecule `CC(C)(C)NS(=O)(=O)c1cncc(-c2cc(F)c3nc(N)nn3c2)c1` displayed a fractional viability (2uM) of 1.04 and a fractional viability (10uM) of 1.06.

On to `COc1ccc(C2=N[C@H](c3ccc(Cl)cc3)[C@H](c3ccc(Cl)cc3)N2C(=O)N2CCNC(=O)C2)c(OC(C)C)c1` [Nutlin-3b], for which the fractional viability by setting is: (2uM) 0.806; (10uM) 0.737.

Consider `COc1cc2nc(N3CCN(C(=O)C4COc5ccccc5O4)CC3)nc(N)c2cc1OC` (stereo unspecified) [Doxazosin Mesylate], for which the fractional viability is 1.1 (2uM) and 1.22 (10uM).

Consider `CCC[C@H](N[C@H]1CCc2cc(F)cc(F)c2C1)C(=O)Nc1cn(C(C)(C)CNCC(C)(C)C)cn1`, for which the fractional viability by setting is: (2uM) 0.786; (10uM) 0.87.

Regarding `CC(=O)O/N=C1\C(=O)N(Cc2cc(Cl)ccc2Cl)c2ccc(Cl)cc21`, the fractional viability reads like this: (2uM) 1.06; (10uM) 0.985.

For `CC(C)C[C@@H](C=O)NC(=O)[C@H](CC(C)C)NC(=O)[C@H](CC(C)C)NC(=O)OCc1ccccc1`, the fractional viability is, setting by setting: (2uM) 0.236; (10uM) 0.144.

For `CCS(=O)(=O)Nc1ccc2c(c1)/C(=C(/Nc1ccc(CN3CCCCC3)cc1)c1ccccc1)C(=O)N2` [Hesperadin], the fractional viability is, setting by setting: (2uM) 0.544; (10uM) 0.113.
